# Assay results as given in the supplement of paper PMC10849652.
# About 7,900 targets were measured; listed, in parts, are those with a hit and a random draw of the rest. About 0.6% of all pairs of compound and target were hits.
# Legend:
# Assay in all cases: log2 fold change, soluble protein after heating vs DMSO (PISA); higher = thermal stabilisation; K562 cells, 10 uM, 30 min; active = over 0.2 and 3.5 SD of the protein, either way, in both replicates (recomputed)
# [1] = compound: COC1=CC=C(C=C1)CN2C=CC3=C2C=C(C=C3)C(=O)NO
# How it was run: (§1)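 K562 cells at 2×10^6 cells/mL were exposed to 10 μM compound for 30 min, then aliquots were heated for 3 min across 48°C-58°C, pooled, and extracted in PBS containing 0.5% NP-40 at 4°C. The supernatant after 21,000xg for 90 min was taken as soluble protein and measured by TMTpro 16plex LC-MS/MS with channel sums equalised. Thermal stability is reported relative to control samples, with values from duplicates. Fold changes are given on a log2 scale.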
# filanesib = compound: CON(C)C(=O)N1N=C(c2cc(F)ccc2F)S[C@@]1(CCCN)c1ccccc1 [filanesib]
# How it was run: as §1
# zotarolimus = compound: CO[C@H]1C[C@@H]2CC[C@@H](C)[C@@](O)(O2)C(=O)C(=O)N2CCCC[C@H]2C(=O)O[C@H]([C@H](C)C[C@@H]2CC[C@H](n3cnnn3)[C@H](OC)C2)CC(=O)[C@H](C)/C=C(\C)[C@@H](O)[C@@H](OC)C(=O)[C@H](C)C[C@H](C)/C=C/C=C/C=C/1C [zotarolimus]
# How it was run: as §1
# idasanutlin = compound: COc1cc(C(=O)O)ccc1NC(=O)[C@@H]1N[C@@H](CC(C)(C)C)[C@](C#N)(c2ccc(Cl)cc2F)[C@H]1c1cccc(Cl)c1F [idasanutlin]
# How it was run: as §1
# alisertib = compound: COc1cc(Nc2ncc3c(n2)-c2ccc(Cl)cc2C(c2c(F)cccc2OC)=NC3)ccc1C(=O)O [alisertib]
# How it was run: as §1
# [2] = compound: COc1cc2nc(-c3cc(F)ccc3O)nc(N[C@@H]3CNC[C@H]3C(C)(C)O)c2cc1OC
# How it was run: as §1
# gefitinib = compound: COc1cc2ncnc(Nc3ccc(F)c(Cl)c3)c2cc1OCCCN1CCOCC1 [gefitinib]
# How it was run: as §1
# [3] = compound: COc1cccc2cc(-c3nc([C@H]4CC[C@H](C(=O)O)CC4)n4ncnc(N)c34)[nH]c12
# How it was run: as §1
# lapatinib = compound: CS(=O)(=O)CCNCc1ccc(-c2ccc3ncnc(Nc4ccc(OCc5cccc(F)c5)c(Cl)c4)c3c2)o1 [lapatinib]
# How it was run: as §1
# pictilisib = compound: CS(=O)(=O)N1CCN(Cc2cc3nc(-c4cccc5[nH]ncc45)nc(N4CCOCC4)c3s2)CC1 [pictilisib]
# How it was run: as §1
# [4] = compound: CS(=O)(=O)c1ccc(-c2cnc(N)c(C(=O)Nc3ccccc3)n2)cc1
# How it was run: as §1
# crizotinib = compound: C[C@@H](Oc1cc(-c2cnn(C3CCNCC3)c2)cnc1N)c1c(Cl)ccc(F)c1Cl [crizotinib]
# How it was run: as §1
# [5] = compound: C[C@@H]1COCCN1C2=NC(=NC(=C2)C3(CC3)S(=O)(=O)C)C4=C5C=CNC5=CC=C4
# How it was run: as §1
# [6] = compound: C[C@H](C1=CC=C(C=C1)C(=O)NC2=C3C=CNC3=NC=C2)N
# How it was run: as §1
# duvelisib = compound: C[C@H](Nc1ncnc2nc[nH]c12)c1cc2cccc(Cl)c2c(=O)n1-c1ccccc1 [duvelisib]
# How it was run: as §1
# gandotinib = compound: Cc1cc(Nc2cc(CN3CCOCC3)c3nc(C)c(Cc4ccc(Cl)cc4F)n3n2)n[nH]1 [gandotinib]
# How it was run: as §1
# tozasertib = compound: Cc1cc(Nc2cc(N3CCN(C)CC3)nc(Sc3ccc(NC(=O)C4CC4)cc3)n2)n[nH]1 [tozasertib]
# How it was run: as §1
# [7] = compound: Cc1cc(SCc2sc(-c3ccc(C(F)(F)F)cc3)nc2C)ccc1OCC(=O)O
# How it was run: as §1
# doramapimod = compound: Cc1ccc(-n2nc(C(C)(C)C)cc2NC(=O)Nc2ccc(OCCN3CCOCC3)c3ccccc23)cc1 [doramapimod]
# How it was run: as §1
# ispinesib = compound: Cc1ccc(C(=O)N(CCCN)[C@@H](c2nc3cc(Cl)ccc3c(=O)n2Cc2ccccc2)C(C)C)cc1 [ispinesib]
# How it was run: as §1
# UniProt Q9H4G4, sequence (Q9H4G4 whole entry, looked up): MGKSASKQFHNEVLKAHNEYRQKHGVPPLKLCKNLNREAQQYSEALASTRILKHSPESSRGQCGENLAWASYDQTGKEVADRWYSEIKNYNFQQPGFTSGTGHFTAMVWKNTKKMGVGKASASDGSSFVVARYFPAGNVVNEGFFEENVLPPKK
# UniProt Q9UQC2, sequence (Q9UQC2 whole entry, looked up): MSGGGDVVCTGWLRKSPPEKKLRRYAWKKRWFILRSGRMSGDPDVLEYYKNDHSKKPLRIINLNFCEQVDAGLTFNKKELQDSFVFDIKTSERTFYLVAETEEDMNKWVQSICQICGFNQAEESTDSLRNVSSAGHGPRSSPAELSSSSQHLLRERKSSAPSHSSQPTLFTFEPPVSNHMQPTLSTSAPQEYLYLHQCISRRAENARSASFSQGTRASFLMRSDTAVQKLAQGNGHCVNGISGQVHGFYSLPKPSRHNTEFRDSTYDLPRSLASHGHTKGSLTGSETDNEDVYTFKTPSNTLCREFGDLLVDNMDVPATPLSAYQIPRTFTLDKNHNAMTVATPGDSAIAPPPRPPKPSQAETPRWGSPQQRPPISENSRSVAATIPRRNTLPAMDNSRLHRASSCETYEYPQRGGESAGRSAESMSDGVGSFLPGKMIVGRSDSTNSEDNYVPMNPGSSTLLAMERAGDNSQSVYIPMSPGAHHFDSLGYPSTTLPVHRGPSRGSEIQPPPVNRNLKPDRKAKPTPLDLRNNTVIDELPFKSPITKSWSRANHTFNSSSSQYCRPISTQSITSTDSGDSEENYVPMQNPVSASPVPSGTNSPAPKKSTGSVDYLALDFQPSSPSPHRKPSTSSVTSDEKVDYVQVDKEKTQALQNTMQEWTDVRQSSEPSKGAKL
# UniProt Q9HCG7, sequence (Q9HCG7 whole entry, looked up): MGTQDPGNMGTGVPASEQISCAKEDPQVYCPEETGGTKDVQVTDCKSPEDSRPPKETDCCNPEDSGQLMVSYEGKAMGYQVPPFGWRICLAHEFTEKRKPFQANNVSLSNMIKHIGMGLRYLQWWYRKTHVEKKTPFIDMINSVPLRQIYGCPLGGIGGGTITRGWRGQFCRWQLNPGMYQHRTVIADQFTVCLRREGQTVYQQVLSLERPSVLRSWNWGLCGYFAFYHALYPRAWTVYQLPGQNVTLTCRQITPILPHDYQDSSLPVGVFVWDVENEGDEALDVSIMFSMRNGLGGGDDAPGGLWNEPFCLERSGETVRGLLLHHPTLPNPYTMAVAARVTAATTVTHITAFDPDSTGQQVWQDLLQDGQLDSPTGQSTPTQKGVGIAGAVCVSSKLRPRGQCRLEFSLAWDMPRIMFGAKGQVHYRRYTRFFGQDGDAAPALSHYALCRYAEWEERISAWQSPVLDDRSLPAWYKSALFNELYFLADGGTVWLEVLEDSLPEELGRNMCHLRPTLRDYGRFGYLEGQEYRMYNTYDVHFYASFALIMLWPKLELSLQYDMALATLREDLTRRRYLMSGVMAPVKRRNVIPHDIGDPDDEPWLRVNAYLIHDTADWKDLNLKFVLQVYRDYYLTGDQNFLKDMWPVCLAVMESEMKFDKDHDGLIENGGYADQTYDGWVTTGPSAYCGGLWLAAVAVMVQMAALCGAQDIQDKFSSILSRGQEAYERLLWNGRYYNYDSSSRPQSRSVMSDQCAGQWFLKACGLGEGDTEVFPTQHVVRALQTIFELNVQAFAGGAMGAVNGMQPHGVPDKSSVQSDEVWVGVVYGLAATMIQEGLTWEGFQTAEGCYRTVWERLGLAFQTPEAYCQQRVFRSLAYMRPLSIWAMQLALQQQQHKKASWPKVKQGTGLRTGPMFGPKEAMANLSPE
# UniProt Q9BYC5, sequence (Q9BYC5 whole entry, looked up): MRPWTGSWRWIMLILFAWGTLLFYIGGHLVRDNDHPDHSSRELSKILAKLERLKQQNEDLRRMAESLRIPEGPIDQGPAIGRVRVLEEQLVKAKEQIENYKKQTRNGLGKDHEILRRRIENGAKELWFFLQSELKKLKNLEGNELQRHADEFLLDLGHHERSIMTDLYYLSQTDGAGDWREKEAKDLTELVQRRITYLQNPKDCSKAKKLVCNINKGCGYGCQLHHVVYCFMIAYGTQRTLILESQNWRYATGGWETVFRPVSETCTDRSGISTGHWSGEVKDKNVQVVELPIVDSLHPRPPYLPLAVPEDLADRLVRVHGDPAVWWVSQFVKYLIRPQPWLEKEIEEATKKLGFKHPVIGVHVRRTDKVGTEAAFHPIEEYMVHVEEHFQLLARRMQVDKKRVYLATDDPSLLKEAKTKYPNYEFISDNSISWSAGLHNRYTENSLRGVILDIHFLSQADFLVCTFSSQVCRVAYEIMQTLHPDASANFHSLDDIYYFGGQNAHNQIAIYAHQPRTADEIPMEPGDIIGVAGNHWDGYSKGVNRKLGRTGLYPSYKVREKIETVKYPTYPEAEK
# UniProt O15228, sequence (O15228 whole entry, looked up): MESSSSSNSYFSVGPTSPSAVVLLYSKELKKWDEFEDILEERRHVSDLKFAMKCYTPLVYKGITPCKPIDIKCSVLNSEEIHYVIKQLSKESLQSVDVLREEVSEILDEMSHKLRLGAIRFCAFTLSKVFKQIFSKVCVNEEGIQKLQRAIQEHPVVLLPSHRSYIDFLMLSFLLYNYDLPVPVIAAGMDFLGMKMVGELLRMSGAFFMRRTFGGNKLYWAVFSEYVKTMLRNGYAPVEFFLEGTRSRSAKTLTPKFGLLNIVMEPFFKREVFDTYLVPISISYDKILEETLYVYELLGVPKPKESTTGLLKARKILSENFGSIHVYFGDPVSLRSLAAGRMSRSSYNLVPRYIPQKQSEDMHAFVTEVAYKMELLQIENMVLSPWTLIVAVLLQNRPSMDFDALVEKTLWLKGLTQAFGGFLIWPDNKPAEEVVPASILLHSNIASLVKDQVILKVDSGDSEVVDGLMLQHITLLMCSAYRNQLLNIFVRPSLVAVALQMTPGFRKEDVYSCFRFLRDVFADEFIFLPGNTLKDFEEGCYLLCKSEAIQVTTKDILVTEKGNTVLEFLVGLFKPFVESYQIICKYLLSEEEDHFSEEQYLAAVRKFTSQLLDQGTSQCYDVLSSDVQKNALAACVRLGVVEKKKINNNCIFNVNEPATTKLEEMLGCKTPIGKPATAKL
# UniProt P04066, sequence (P04066 whole entry, looked up): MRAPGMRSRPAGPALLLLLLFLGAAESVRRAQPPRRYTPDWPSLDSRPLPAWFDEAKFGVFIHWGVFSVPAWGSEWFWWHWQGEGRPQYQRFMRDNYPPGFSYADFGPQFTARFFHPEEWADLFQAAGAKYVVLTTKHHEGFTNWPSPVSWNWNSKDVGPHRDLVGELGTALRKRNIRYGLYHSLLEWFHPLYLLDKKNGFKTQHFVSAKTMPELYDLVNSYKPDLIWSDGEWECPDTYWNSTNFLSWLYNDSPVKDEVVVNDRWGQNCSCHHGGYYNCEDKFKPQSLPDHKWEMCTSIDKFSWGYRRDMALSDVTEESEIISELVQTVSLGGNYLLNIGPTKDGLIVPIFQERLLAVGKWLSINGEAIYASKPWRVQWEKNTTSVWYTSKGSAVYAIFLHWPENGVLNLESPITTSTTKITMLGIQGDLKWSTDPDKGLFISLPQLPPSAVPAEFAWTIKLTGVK
# UniProt Q92917, sequence (Q92917 whole entry, looked up): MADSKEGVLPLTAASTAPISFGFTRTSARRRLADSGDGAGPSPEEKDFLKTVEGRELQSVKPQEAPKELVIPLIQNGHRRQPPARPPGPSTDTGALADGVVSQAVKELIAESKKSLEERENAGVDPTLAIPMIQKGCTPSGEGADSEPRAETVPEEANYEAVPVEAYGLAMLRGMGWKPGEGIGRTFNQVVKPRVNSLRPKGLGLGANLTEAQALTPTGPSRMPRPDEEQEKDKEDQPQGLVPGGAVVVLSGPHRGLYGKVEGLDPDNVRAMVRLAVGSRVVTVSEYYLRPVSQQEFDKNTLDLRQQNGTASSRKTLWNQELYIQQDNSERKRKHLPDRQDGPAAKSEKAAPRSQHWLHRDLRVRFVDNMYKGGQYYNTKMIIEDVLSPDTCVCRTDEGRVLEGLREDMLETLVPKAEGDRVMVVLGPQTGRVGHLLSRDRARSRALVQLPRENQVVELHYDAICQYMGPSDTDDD
# UniProt O43427, sequence (O43427 whole entry, looked up): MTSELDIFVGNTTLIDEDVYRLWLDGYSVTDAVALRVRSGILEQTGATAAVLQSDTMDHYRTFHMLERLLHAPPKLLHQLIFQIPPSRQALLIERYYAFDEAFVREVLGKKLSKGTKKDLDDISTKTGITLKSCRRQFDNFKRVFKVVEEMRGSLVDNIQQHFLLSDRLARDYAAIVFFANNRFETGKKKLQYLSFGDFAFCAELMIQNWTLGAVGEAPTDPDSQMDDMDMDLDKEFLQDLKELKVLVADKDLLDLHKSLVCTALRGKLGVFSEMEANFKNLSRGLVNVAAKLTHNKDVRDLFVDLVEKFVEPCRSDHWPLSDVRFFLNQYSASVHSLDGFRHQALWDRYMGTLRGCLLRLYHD
# UniProt Q9UJY4, sequence (Q9UJY4 whole entry, looked up): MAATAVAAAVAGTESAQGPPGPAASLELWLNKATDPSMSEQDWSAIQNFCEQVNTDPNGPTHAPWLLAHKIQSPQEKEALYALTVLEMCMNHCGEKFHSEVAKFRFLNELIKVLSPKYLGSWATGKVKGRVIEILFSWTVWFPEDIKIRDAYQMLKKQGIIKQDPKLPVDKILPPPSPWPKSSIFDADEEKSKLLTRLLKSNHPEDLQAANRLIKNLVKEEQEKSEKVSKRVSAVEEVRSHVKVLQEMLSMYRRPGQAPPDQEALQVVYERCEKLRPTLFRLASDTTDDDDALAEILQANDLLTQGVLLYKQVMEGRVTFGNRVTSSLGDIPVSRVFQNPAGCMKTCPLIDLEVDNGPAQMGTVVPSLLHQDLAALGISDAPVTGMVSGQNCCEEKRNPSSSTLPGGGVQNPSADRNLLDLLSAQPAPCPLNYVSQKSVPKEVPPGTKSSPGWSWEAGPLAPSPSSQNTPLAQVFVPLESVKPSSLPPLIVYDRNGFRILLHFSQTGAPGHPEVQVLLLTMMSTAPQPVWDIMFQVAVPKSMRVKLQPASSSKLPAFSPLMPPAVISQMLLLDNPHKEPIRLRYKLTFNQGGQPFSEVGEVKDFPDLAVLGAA
Target,log2 fold change [1],log2 fold change (filanesib),log2 fold change (zotarolimus),log2 fold change (idasanutlin),log2 fold change (alisertib),log2 fold change [2],log2 fold change (gefitinib),log2 fold change [3],log2 fold change (lapatinib),log2 fold change (pictilisib),log2 fold change [4],log2 fold change (crizotinib),log2 fold change [5],log2 fold change [6],log2 fold change (duvelisib),log2 fold change (gandotinib),log2 fold change (tozasertib),log2 fold change [7],log2 fold change (doramapimod),log2 fold change (ispinesib)
GNPAT (UniProt O15228),0.008 (inactive),-0.054 (inactive),0.064 (inactive),-0.05 (inactive),-0.038 (inactive),-0.022 (inactive),0.03 (inactive),0 (inactive),0.061 (inactive),0.148 (inactive),0.029 (inactive),-0.071 (inactive),0.087 (inactive),-0.088 (inactive),0.021 (inactive),-0.076 (inactive),-0.002 (inactive),0.06 (inactive),0.034 (inactive),-0.006 (inactive)
FCHO1 (UniProt O14526),0.061 (inactive),0.055 (inactive),0.068 (inactive),0.072 (inactive),-0.055 (inactive),0.256 (inactive),0.046 (inactive),0.022 (inactive),-0.105 (inactive),,0.033 (inactive),-0.118 (inactive),0.158 (inactive),0.161 (inactive),-0.039 (inactive),,0.043 (inactive),0.109 (inactive),-0.009 (inactive),-0.264 (inactive)
HADHA (UniProt P40939),0.267 (inactive),0.082 (inactive),0.081 (inactive),-0.321 (inactive),-0.035 (inactive),0.155 (inactive),0.209 (inactive),-0.088 (inactive),0.148 (inactive),0.425 (inactive),-0.058 (inactive),0.079 (inactive),0.068 (inactive),-0.017 (inactive),0.201 (inactive),0.086 (inactive),-0.154 (inactive),0.154 (inactive),0.176 (inactive),0.171 (inactive)
HS1BP3 (UniProt Q53T59),0.032 (inactive),-0.085 (inactive),0.02 (inactive),0.039 (inactive),,0.087 (inactive),-0.196 (inactive),,0.118 (inactive),,0.06 (inactive),-0.044 (inactive),0.028 (inactive),0.143 (inactive),0.096 (inactive),,,-0.012 (inactive),0.089 (inactive),-0.165 (inactive)
GGA2 (UniProt Q9UJY4),0.012 (inactive),-0.09 (inactive),0.069 (inactive),-0.017 (inactive),-0.067 (inactive),0.181 (inactive),-0.004 (inactive),0.112 (inactive),-0.027 (inactive),,0.038 (inactive),-0.089 (inactive),0.032 (inactive),0.036 (inactive),0.053 (inactive),,-0.025 (inactive),0.015 (inactive),0.009 (inactive),-0.177 (inactive)
GPX4 (UniProt P36969),-0.035 (inactive),-0.011 (inactive),-0.248 (active),0.032 (inactive),-0.02 (inactive),0.003 (inactive),-0.004 (inactive),0.076 (inactive),-0.036 (inactive),-0.034 (inactive),0.014 (inactive),0.079 (inactive),0.011 (inactive),-0.072 (inactive),0.055 (inactive),0.013 (inactive),0.023 (inactive),-0.017 (inactive),-0.039 (inactive),0.213 (inactive)
GPAT4 (UniProt Q86UL3),-0.034 (inactive),-0.024 (inactive),0.055 (inactive),-0.093 (inactive),0.01 (inactive),0.188 (inactive),0.006 (inactive),-0.046 (inactive),-0.031 (inactive),0.036 (inactive),0.15 (inactive),0.287 (active),0.066 (inactive),-0.071 (inactive),0.017 (inactive),-0.009 (inactive),0.063 (inactive),0.061 (inactive),-0.063 (inactive),0.194 (inactive)
GLIPR2 (UniProt Q9H4G4),0 (inactive),-0.147 (inactive),0.024 (inactive),0.096 (inactive),-0.031 (inactive),-0.239 (inactive),,-0.036 (inactive),0.103 (inactive),-0.011 (inactive),0.034 (inactive),-0.243 (inactive),-0.018 (inactive),-0.064 (inactive),0.1 (inactive),0.157 (inactive),-0.062 (inactive),0.007 (inactive),-0.01 (inactive),-0.459 (active)
FUCA1 (UniProt P04066),-0.014 (inactive),-0.057 (inactive),-0.025 (inactive),-0.044 (inactive),-0.004 (inactive),-0.113 (inactive),0.003 (inactive),0.1 (inactive),0.047 (inactive),0 (inactive),0.019 (inactive),-0.079 (inactive),0.031 (inactive),-0.049 (inactive),0.007 (inactive),0 (inactive),-0.007 (inactive),-0.044 (inactive),0.021 (inactive),-0.007 (inactive)
GBA2 (UniProt Q9HCG7),-0.064 (inactive),0.117 (inactive),0.087 (inactive),-0.042 (inactive),0.067 (inactive),0.049 (inactive),0.084 (inactive),-0.062 (inactive),0.011 (inactive),,0.091 (inactive),0.094 (inactive),0.051 (inactive),0.004 (inactive),0.041 (inactive),,-0.053 (inactive),0.067 (inactive),0.056 (inactive),
GABPA (UniProt Q06546),0.01 (inactive),-0.111 (inactive),0.063 (inactive),-0.025 (inactive),-0.002 (inactive),-0.134 (inactive),0.032 (inactive),0.029 (inactive),0.048 (inactive),0.02 (inactive),0.059 (inactive),-0.028 (inactive),0.126 (inactive),0.012 (inactive),0.089 (inactive),-0.029 (inactive),0.025 (inactive),0.068 (inactive),-0.018 (inactive),-0.099 (inactive)
GPKOW (UniProt Q92917),-0.055 (inactive),-0.118 (inactive),0.024 (inactive),-0.06 (inactive),0.039 (inactive),-0.021 (inactive),0.047 (inactive),0.11 (inactive),-0.005 (inactive),-0.037 (inactive),0.004 (inactive),-0.147 (inactive),0.104 (inactive),-0.004 (inactive),0.087 (inactive),-0.094 (inactive),-0.121 (inactive),0.195 (inactive),-0.03 (inactive),-0.013 (inactive)
FIBP (UniProt O43427),0.083 (inactive),-0.051 (inactive),-0.047 (inactive),0.03 (inactive),0.016 (inactive),0.042 (inactive),,-0.084 (inactive),0.008 (inactive),0.185 (inactive),0.022 (inactive),-0.043 (inactive),0.257 (inactive),0.118 (inactive),0.041 (inactive),-0.094 (inactive),-0.144 (inactive),0.02 (inactive),-0.048 (inactive),-0.052 (inactive)
GTF3C5 isoform 3 (UniProt Q9Y5Q8),-0.115 (inactive),-0.039 (inactive),0.116 (inactive),-0.068 (inactive),0.064 (inactive),0.024 (inactive),-0.003 (inactive),-0.034 (inactive),0.13 (inactive),-0.148 (inactive),0.01 (inactive),0.17 (inactive),0.016 (inactive),0.158 (inactive),-0.106 (inactive),0.043 (inactive),0.063 (inactive),0.034 (inactive),0.095 (inactive),-0.248 (inactive)
FUT8 (UniProt Q9BYC5),-0.156 (inactive),-0.043 (inactive),-0.019 (inactive),-0.066 (inactive),0.022 (inactive),,0.084 (inactive),-0.03 (inactive),,-0.032 (inactive),0.018 (inactive),-0.235 (inactive),0.077 (inactive),-0.011 (inactive),-0.007 (inactive),0.034 (inactive),-0.14 (inactive),0.178 (inactive),-0.017 (inactive),-0.148 (inactive)
GAB2 (UniProt Q9UQC2),0.044 (inactive),-0.053 (inactive),-0.145 (inactive),0.084 (inactive),0.007 (inactive),-0.526 (inactive),,-0.236 (inactive),0.033 (inactive),-0.348 (inactive),-0.084 (inactive),-0.899 (active),-0.361 (inactive),0.033 (inactive),-0.836 (active),-0.071 (inactive),-0.34 (inactive),0.181 (inactive),0.118 (inactive),-0.511 (inactive)
